Reference: PubChem BioAssay AID1159580 (chemical genetic matrix, 2015)
Hit rate of the full screen: of about 5,500 compounds, about 2,000 (36%) were called active. Not shown: some 18% with an inconclusive outcome. Rule as the data show it: active = normalized growth mostly below about 0.91 (no sharp cut-off); inconclusive = no clear call, values can overlap the other calls; inactive = mostly above about 0.92. The list shows a part of the results.

Experiment: chemical genetic growth profiling, strain panel (AID 1159580);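 also: tested at 20 µM; growth read once vehicle control cultures reached saturation at 30 °C; 1 = growth at the plate median or of vehicle wells; lower values mean less growth of the strain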
Conditions: growth OD

Measured: normalized growth

C=CCN1CC[C@]23c4c5ccc(O)c4OC2C(=O)CC[C@@]3(O)[C@H]1C5 (some centres not stated)
inactive: S. cerevisiae deletion strains, locus YJR075W, strain HOC1, stronger effect = lower value 1 | S. cerevisiae deletion strains, locus YKL009W, strain mrt4, stronger effect = lower value 0.977 | S. cerevisiae deletion strains, locus YKL068W, stronger effect = lower value 0.993 | S. cerevisiae deletion strains, locus YKL085W, strain MDH1 (second series), stronger effect = lower value 1 | S. cerevisiae deletion strains, locus YKL085W, strain MDH1, stronger effect = lower value 1 | S. cerevisiae deletion strains, locus YKL160W, strain elf1, stronger effect = lower value 0.975 | S. cerevisiae deletion strains, locus YKL190W, strain CNB1, stronger effect = lower value 1 | S. cerevisiae deletion strains, locus YKR001C, strain vps1, stronger effect = lower value 0.989 | S. cerevisiae deletion strains, locus YKR026C, strain gcn3, stronger effect = lower value 0.979 | S. cerevisiae deletion strains, locus YKR091W, strain srl3, stronger effect = lower value 0.973 | S. cerevisiae deletion strains, locus YLL001W, strain dnm1, stronger effect = lower value 0.983 | S. cerevisiae deletion strains, locus YLL026W, stronger effect = lower value 0.988 | S. cerevisiae deletion strains, locus YLL041C, strain sdh2, stronger effect = lower value 0.963 | S. cerevisiae deletion strains, locus YLR027C, strain aat2, stronger effect = lower value 0.976 | S. cerevisiae deletion strains, locus YLR039C, strain RIC1, stronger effect = lower value 1 | S. cerevisiae deletion strains, locus YLR058C, strain SHM2, stronger effect = lower value 1.01 | S. cerevisiae deletion strains, locus YLR102C, strain apc9, stronger effect = lower value 0.998 | S. cerevisiae deletion strains, locus YLR113W, strain HOG1, stronger effect = lower value 0.973 | S. cerevisiae deletion strains, locus YLR221C, strain rsa3, stronger effect = lower value 0.982 | S. cerevisiae deletion strains, locus YLR258W, strain gsy2, stronger effect = lower value 0.983 | S. cerevisiae deletion strains, locus YLR262C, strain YPT6 (second series), stronger effect = lower value 0.97 | S. cerevisiae deletion strains, locus YLR262C, strain YPT6, stronger effect = lower value 1.04 | S. cerevisiae deletion strains, locus YLR268W, strain sec22, stronger effect = lower value 1.04 | S. cerevisiae deletion strains, locus YLR320W, strain mms22, stronger effect = lower value 0.969 | S. cerevisiae deletion strains, locus YLR330W, strain CHS5, stronger effect = lower value 1.01 | S. cerevisiae deletion strains, locus YLR342W, strain FKS1 (second series), stronger effect = lower value 1.01 | S. cerevisiae deletion strains, locus YLR342W, strain FKS1, stronger effect = lower value 0.962 | S. cerevisiae deletion strains, locus YLR357W, strain rsc2, stronger effect = lower value 0.939 | S. cerevisiae deletion strains, locus YLR370C, strain arc18, stronger effect = lower value 0.973 | S. cerevisiae deletion strains, locus YLR371W, strain rom2, stronger effect = lower value 0.976 | S. cerevisiae deletion strains, locus YLR384C, strain iki3, stronger effect = lower value 0.963 | S. cerevisiae deletion strains, locus YLR418C, strain cdc73, stronger effect = lower value 0.999 | S. cerevisiae deletion strains, locus YML016C, strain PPZ1, stronger effect = lower value 1.01 | S. cerevisiae deletion strains, locus YML032C, strain rad52, stronger effect = lower value 1.02 | S. cerevisiae deletion strains, locus YML120C, strain ndi1, stronger effect = lower value 0.974 | S. cerevisiae deletion strains, locus YML124C, strain tub3, stronger effect = lower value 0.991 | S. cerevisiae deletion strains, locus YMR058W, strain fet3, stronger effect = lower value 0.98 | S. cerevisiae deletion strains, locus YMR078C, strain ctf18, stronger effect = lower value 1 | S. cerevisiae deletion strains, locus YMR125W, strain sto1, stronger effect = lower value 0.936 | S. cerevisiae deletion strains, locus YMR129W, stronger effect = lower value 0.954 | S. cerevisiae deletion strains, locus YMR205C, strain PFK2, stronger effect = lower value 0.979 | S. cerevisiae deletion strains, locus YMR223W, strain ubp8, stronger effect = lower value 0.99 | S. cerevisiae deletion strains, locus YMR231W, strain pep5, stronger effect = lower value 0.977 | S. cerevisiae deletion strains, locus YMR263W, strain SAP30, stronger effect = lower value 1.02 | S. cerevisiae deletion strains, locus YMR307W, strain GAS1, stronger effect = lower value 1.05 | S. cerevisiae deletion strains, locus YNL067W, strain RPL9B, stronger effect = lower value 1.02 | S. cerevisiae deletion strains, locus YNL071W, strain lat1, stronger effect = lower value 0.956 | S. cerevisiae deletion strains, locus YNL128W, strain TEP1, stronger effect = lower value 1.01 | S. cerevisiae deletion strains, locus YNL153C, strain GIM3, stronger effect = lower value 1.02 | S. cerevisiae deletion strains, locus YNL183C, strain NPR1, stronger effect = lower value 0.941 | S. cerevisiae deletion strains, locus YNL209W, strain ssb2, stronger effect = lower value 0.945 | S. cerevisiae deletion strains, locus YNL233W, strain BNI4, stronger effect = lower value 1.03 | S. cerevisiae deletion strains, locus YNL248C, strain rpa49, stronger effect = lower value 0.948 | S. cerevisiae deletion strains, locus YNL250W, strain rad50, stronger effect = lower value 0.988 | S. cerevisiae deletion strains, locus YNL271C, strain bni1, stronger effect = lower value 0.998 | S. cerevisiae deletion strains, locus YNL298W, strain CLA4, stronger effect = lower value 1.01 | S. cerevisiae deletion strains, locus YNL307C, strain MCK1, stronger effect = lower value 0.996 | S. cerevisiae deletion strains, locus YNL322C, strain KRE1 (second series), stronger effect = lower value 0.927 | S. cerevisiae deletion strains, locus YNL322C, strain KRE1, stronger effect = lower value 1 | S. cerevisiae deletion strains, locus YNR049C, strain mso1, stronger effect = lower value 0.973 | S. cerevisiae deletion strains, locus YNR052C, strain pop2, stronger effect = lower value 1 | S. cerevisiae deletion strains, locus YOL006C, strain TOP1, stronger effect = lower value 1.07 | S. cerevisiae deletion strains, locus YOL012C, strain htz1 0.779 | S. cerevisiae deletion strains, locus YOL147C, strain pex11, stronger effect = lower value 0.996 | S. cerevisiae deletion strains, locus YOR001W, strain rrp6, stronger effect = lower value 0.97 | S. cerevisiae deletion strains, locus YOR061W, strain CKA2, stronger effect = lower value 1.02 | S. cerevisiae deletion strains, locus YOR069W, strain VPS5, stronger effect = lower value 1.01 | S. cerevisiae deletion strains, locus YOR070C, strain gyp1, stronger effect = lower value 0.964 | S. cerevisiae deletion strains, locus YOR080W, strain dia2, stronger effect = lower value 0.969 | S. cerevisiae deletion strains, locus YOR083W, strain WHI5, stronger effect = lower value 0.979 | S. cerevisiae deletion strains, locus YOR106W, strain vam3, stronger effect = lower value 0.948 | S. cerevisiae deletion strains, locus YOR136W, strain idh2, stronger effect = lower value 0.995 | S. cerevisiae deletion strains, locus YOR144C, strain elg1, stronger effect = lower value 1 | S. cerevisiae deletion strains, locus YOR184W, strain ser1, stronger effect = lower value 0.998 | S. cerevisiae deletion strains, locus YOR231W, strain MKK1, stronger effect = lower value 0.994 | S. cerevisiae deletion strains, locus YOR265W, strain rbl2, stronger effect = lower value 0.983 | S. cerevisiae deletion strains, locus YOR270C, strain vph1, stronger effect = lower value 0.935 | S. cerevisiae deletion strains, locus YOR290C, strain snf2, stronger effect = lower value 0.968 | S. cerevisiae deletion strains, locus YOR316C, strain cot1, stronger effect = lower value 0.994 | S. cerevisiae deletion strains, locus YPL051W, strain arl3, stronger effect = lower value 0.983 | S. cerevisiae deletion strains, locus YPL055C, strain LGE1, stronger effect = lower value 1.01 | S. cerevisiae deletion strains, locus YPL078C, strain atp4, stronger effect = lower value 0.968 | S. cerevisiae deletion strains, locus YPL106C, strain sse1, stronger effect = lower value 0.957 | S. cerevisiae deletion strains, locus YPL240C, strain hsp82, stronger effect = lower value 0.965 | S. cerevisiae deletion strains, locus YPL241C, strain CIN2, stronger effect = lower value 1.01 | S. cerevisiae deletion strains, locus YPL256C, strain CLN2, stronger effect = lower value 0.979 | S. cerevisiae deletion strains, locus YPR119W, strain clb2, stronger effect = lower value 1 | S. cerevisiae deletion strains, locus YPR141C, strain kar3, stronger effect = lower value 0.996 | S. cerevisiae deletion strains, locus YPR163C, strain tif3, stronger effect = lower value 0.996 | S. cerevisiae deletion strains, locus YPR167C, strain met16, stronger effect = lower value 1 | S. cerevisiae deletion strains, strain wtn01, stronger effect = lower value 1.01 | S. cerevisiae strains, strain wild type, stronger effect = lower value 1.01
